Laboratory results taken from PubChem BioAssay (NCATS).
Records with an inconclusive call do not appear. Active and inactive are the calls of the source. Calls come from the whole dose curve; as a rule, active = well fitted inhibition curve with a large enough effect; inconclusive = small, poorly fitted or top-dose-only effect; inactive = no such curve, though single readings can be large or run the other way.

Each molecule was assayed against Rap guanine nucleotide exchange factor 4 (Homo sapiens) (UniProt Q8WZA2) (assay: Confirmatory qHTS for antagonist of cAMP-regulated guanine nucleotide exchange factor 4 (EPAC2) (AID 1645885; note: nearly all actives have a fitted effect of over 25% in size)). Settings: EPAC2 Rap1B-BODIPY-GDP exchange fluorescence, biochemical; series mostly up to 12.7 µM.
Rap guanine nucleotide exchange factor 4 (Homo sapiens), sequence (Q8WZA2 whole entry, looked up): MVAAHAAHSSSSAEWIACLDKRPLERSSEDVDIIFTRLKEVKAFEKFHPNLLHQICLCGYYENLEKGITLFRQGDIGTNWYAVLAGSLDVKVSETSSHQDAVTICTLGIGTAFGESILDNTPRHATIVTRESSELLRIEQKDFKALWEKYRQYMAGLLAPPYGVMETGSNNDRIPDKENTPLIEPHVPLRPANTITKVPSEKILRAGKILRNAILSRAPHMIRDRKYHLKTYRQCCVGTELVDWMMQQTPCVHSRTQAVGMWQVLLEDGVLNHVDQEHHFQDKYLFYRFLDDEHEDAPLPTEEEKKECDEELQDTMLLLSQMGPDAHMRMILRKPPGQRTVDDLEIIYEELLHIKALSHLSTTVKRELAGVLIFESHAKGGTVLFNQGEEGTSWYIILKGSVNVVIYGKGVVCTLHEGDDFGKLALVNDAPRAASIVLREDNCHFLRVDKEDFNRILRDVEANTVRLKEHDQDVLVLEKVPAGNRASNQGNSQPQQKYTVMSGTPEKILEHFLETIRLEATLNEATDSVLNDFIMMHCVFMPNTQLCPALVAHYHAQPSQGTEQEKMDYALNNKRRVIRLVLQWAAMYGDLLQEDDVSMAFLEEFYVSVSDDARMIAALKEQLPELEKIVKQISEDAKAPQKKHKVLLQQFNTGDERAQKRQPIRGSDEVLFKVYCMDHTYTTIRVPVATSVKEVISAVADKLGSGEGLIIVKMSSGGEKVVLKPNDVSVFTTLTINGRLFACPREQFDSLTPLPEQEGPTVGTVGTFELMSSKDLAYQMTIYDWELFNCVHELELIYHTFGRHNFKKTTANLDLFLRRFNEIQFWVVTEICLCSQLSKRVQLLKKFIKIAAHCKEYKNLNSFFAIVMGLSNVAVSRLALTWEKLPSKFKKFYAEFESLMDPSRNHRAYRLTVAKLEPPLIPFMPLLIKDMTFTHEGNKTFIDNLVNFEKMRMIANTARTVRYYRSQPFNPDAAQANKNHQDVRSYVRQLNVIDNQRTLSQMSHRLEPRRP
Potency is the fitted concentration of half-maximal effect.

Potency, inactive:
CC(=O)Nc1ccc(Nc2nnc(-c3ccc(O)cc3)c3ccccc23)cc1
Cc1nn(-c2ccccc2)c2nc(N)c(C#N)c(-c3ccc(O)c(O)c3)c12
Cc1cc(C)c2c(CN3CCCC3)cc(=O)oc2c1
CCCCCCn1c(=O)[nH]c2nc3cc(N)c(C)cc3nc2c1=O
COc1ccc(/C=C2\SC(=S)N(CCC(=O)N3CCCCC3CCO)C2=O)cc1 (configuration not stated)
O=C(c1ccccc1Cc1ccccc1)N1CCN(S(=O)(=O)c2ccccc2Br)CC1
Clc1ccc(OCCn2c(-c3ccco3)nc3ccccc32)cc1
Cc1cc2ccccn2c1C(=O)c1ccc(Cl)c([N+](=O)[O-])c1
COc1ccc(CNc2ncnc3onc(-c4ccc(F)cc4)c23)cc1
Cc1csc2nc(-c3cccc(NC(=O)c4cccc(F)c4)c3)cn12
COc1ccc(Cl)cc1C1CC(=O)Nc2cc3c(cc21)OCCO3 (configuration not stated)
Cc1nc2c(C(=O)NCc3ccccc3Cl)c[nH]n2c(=O)c1Cc1cccc(Cl)c1
CCOc1ccccc1C(=O)N1CCc2cc(OC)c(OC)cc2C1COc1ccc(OC)cc1 (configuration not stated)
COc1ccc(C(=O)NCCn2cc(SCc3cccc(F)c3)c3ccccc32)cc1OC

Potency, active:
Cc1ccc2c(c1)N(Cc1cccc(Cl)c1)C(=O)c1cccnc1O2 47.8 µM

outcome, inactive:
O=[N+]([O-])c1cccc(S(=O)(=O)Nc2cccc(-c3ccc(N4CCCC4)nn3)c2)c1 inactive [at 12.7 µM]
N#C/C(=C\c1ccc(-c2ccccc2C(=O)O)o1)c1nc2ccccc2[nH]1 inactive [at 12.7 µM]
